The list is not random: actives were taken first. Their share in the collection is about 7.3%.
FLuc counter: qHTS profiling assay for firefly luciferase inhibitor/activator using purifed enzyme and Km concentrations of substrates (counterscreen for miR-21 project); purified FLuc, Km substrates, luminescence inhibition; Potency, µM (series often up to 57.5 µM), for inactives: at the top dose activity change, negative = inhibition, actives largely listed as inhibitors; 360,000 compounds, 6.9% hits;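 further: plate controls were vehicle for no effect and reference inhibitor for full effect; nearly all actives have a fitted effect of over 55% in size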
Target sequence (P08659 whole entry, looked up): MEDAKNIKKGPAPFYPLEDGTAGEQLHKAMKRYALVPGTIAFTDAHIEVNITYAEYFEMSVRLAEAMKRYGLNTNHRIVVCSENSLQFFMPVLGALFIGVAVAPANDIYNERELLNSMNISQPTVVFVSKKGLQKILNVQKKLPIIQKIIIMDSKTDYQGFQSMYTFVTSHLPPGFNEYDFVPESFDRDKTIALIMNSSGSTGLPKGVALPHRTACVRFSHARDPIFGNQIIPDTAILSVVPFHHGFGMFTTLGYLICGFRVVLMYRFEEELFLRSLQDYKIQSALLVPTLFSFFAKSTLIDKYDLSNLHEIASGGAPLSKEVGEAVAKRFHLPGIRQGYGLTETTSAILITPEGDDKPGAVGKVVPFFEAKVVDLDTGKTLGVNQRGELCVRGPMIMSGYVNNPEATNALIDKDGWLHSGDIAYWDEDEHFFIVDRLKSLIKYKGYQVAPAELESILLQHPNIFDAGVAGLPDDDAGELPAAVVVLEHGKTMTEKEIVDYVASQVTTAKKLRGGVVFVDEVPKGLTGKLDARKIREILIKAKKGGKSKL
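Biochemical qHTS of compounds, final roughly 60 µM downward over six points, against 10 nM purified firefly luciferase using Km concentrations of substrates (10 uM D-luciferin, 10 uM ATP) in Tris acetate pH 7.5 buffer; luminescence output.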
ELG1 genotoxic: qHTS screen for small molecules that induce genotoxicity in human embryonic kidney (HEK293T) cells expressing luciferase-tagged ELG1; Potency, µM (top dose mostly 46 µM), inactives show at the top dose activity change, positive = activation, usual class: activators; HEK293T ELG1-luciferase reporter, luminescence, 16 h; 330,000 compounds, 1.3% hits; further: % of control where 0% means no effect; nearly all actives have a fitted effect of over 60% in size
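Genotoxic stress is detected as increased luminescence from luciferase-tagged ELG1 in HEK293T cells, measured with ONE-Glo after a 16 hr treatment at 37 °C.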
Rab9 promoter act: qHTS Assay for Rab9 Promoter Activators. 320,000 compounds, 2.8% hits. Potency, µM (highest dose often 9.22 µM), for the others: top-dose activation, negative = inhibition, usual class: activators. Huh7 Rab9 promoter-luciferase reporter, luminescence, 24 h; further: % of control where 0% means no effect; nearly all actives have a fitted effect of over 60% in size
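Cell-based reporter: Huh7 stable for Rab9 promoter-driven luciferase, plated in reduced-serum medium with 10% FBS at 1500 cells/well, compound-treated 24 h at 37 °C, luminescence read after 10 min reagent.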
SMN2 splice up: qHTS Assay for Enhancers of SMN2 Splice Variant Expression; HEK293 SMN2-luciferase splicing reporter, luminescence, 30-36 h; Potency, µM (highest dose often 46.1 µM), for the others: top-dose activity change, positive = activation, actives largely listed as activators; 210,000 compounds, 2.8% hits; AID 1458, 2008; further: % of control where 0% means no effect; nearly all actives have a fitted effect of over 55% in size
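HEK293 cells carry an SMN2 minigene-luciferase reporter in which exon 7 inclusion puts luciferase in frame. Cells were seeded at 2000 cells/well, attached for 10-12 hours, then exposed to compounds for 30-36 hours at 37C before ONE-Glo luminescence.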
NPC1 prom act: qHTS Assay for NPC1 Promoter Activators; AID 485313, 2010; Potency, µM (titrated, usually from 9.22 µM), for the others: at the highest dose activation, usual class: activators; Huh7 NPC1 promoter luciferase reporter, 24 h; 320,000 compounds, 2.4% hits; further: % of control where 0% means no effect; nearly all actives have a fitted effect of over 60% in size
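Compounds in DMSO were transferred onto Huh7 NPC1-luciferase reporter cells pre-incubated 2 h; after 24 h at 37 °C, Amplite reagent was dispensed and luminescence recorded 10 min later.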
uPA surface inh: qHTS for Inhibitors of Cell Surface uPA Generation | cell surface uPA generation assay, qHTS | Potency, µM (titrated, usually from 38.3 µM), for inactives: at the highest dose activity change, negative = inhibition, actives largely listed as inhibitors | 330,000 compounds, 0.31% hits; active means well fitted inhibition curve with a large enough effect; inconclusive means small, poorly fitted or top-dose-only effect; inactive means no such curve, though single readings can be large or run the other way; tested in mouse RAW 264.7 cells; further: on the % scale 0 is the no-effect control and ±100 the full control effect; nearly all actives have a fitted effect of over 55% in size
Active calls of the source: *; ? = inconclusive; · = not tested or not shown; [ ] = dose if it differs, or a comment. Unless noted, the call rests on the fitted dose curve; in most records, active means well fitted curve in the direction sought with a large enough effect; inconclusive means small, poorly fitted or top-dose-only effect, or another doubt; inactive means no such curve, though single readings can be large; an effect the other way counts as inactive or inconclusive. Potency means the concentration at half of the fitted maximal effect.

SMILES | FLuc counter | ELG1 genotoxic | Rab9 promoter act | SMN2 splice up | NPC1 prom act | uPA surface inh
CCN(CC)CCN(C(=O)c1ccc2ncsc2c1)c1nc2cc3c(cc2s1)OCO3 | 9.5µM* | 2.9µM* | ? | · | 0.71µM* | -1%
CCN(CC)S(=O)(=O)c1ccc(NC(=O)CCc2c(C)nc3cc(-c4ccc(Cl)cc4)nn3c2C)cc1 | ? | · | · | 0% | · | ·
Cc1ccc(-c2csc(NC(=O)c3cccc(S(=O)(=O)N4CCN(C)CC4)c3)n2)cc1 | -19% | -5% | 1% | -70% | -5% | 0%
COc1cc(OC)cc(C(=O)N2CCN(C(=O)COc3ccc4ccccc4c3)CC2)c1 | 5.4µM* | 1% | 3% | -12% | 9% | -21%
Cc1cc(C(=O)Nc2ccccc2)oc1C | 12µM* | ? | 2.8µM* | 20µM* | ? | 0%
CCOC(=O)c1[nH]c(C)c(C(=O)Nc2ccc3c(c2)OCCO3)c1C | ? | 12% | 10% | 13% | 12% | ·
Cc1oc2ncn(C)c(=O)c2c1C(=O)N(C)c1ccccc1F | 1% | · | · | · | · | ·
COc1ccc(-c2cc(C(=O)N3CCOCC3)c3ccccc3n2)cc1OC | ? | -3% | -5% | · | -2% | -5%
COc1cccc(/C=N/Nc2snc(SC)c2C#N)c1 | 4.8µM* | 2% | 25% | -28% | ? | -5%
Cc1ccc(CSc2nnc(-c3cccs3)n2C)cc1 | -14% | 7% | 10% | 4% | 10% | -7%
COCCNC(=O)c1cc(-c2cccs2)on1 | ? | 15µM* | 3.2µM* | 17% | 24% | ?
CC(C)(C)/C=N/NC(=O)CNC(=O)c1ccc2c(c1)OCCO2 | 0% | -1% | 0% | -52% | -4% | 0%
O=C(COC(=O)C1CC1)Nc1ccc(Oc2ccccc2)cc1 | 21µM* | -2% | ? | 6% | -2% | -4%
COc1ccc(-c2noc(-c3ccc(N4CCCC4)c([N+](=O)[O-])c3)n2)cc1OC | -17% | · | · | · | · | ·
O=C(c1cnccn1)N1CCC2(CCCN(Cc3nccs3)C2)CC1 | · | · | · | -1% | · | ·
CS(=O)(=O)C1=NSC2=NC(=O)/C(=C\c3ccc(OC(=O)c4ccco4)c(Br)c3)C(=N)N21 | 13µM* | 3% | 2% | · | -1% | 2%
Cc1c(-c2ccccc2Br)nc2ccccc2c1C(=O)O | · | · | · | · | · | 5%
CCN(c1ccccc1)S(=O)(=O)c1ccc2[nH]cc(C(=O)NCc3ccc(C)cc3)c(=O)c2c1 | -5% | · | · | · | · | ·
CC(=O)C1=C(c2ccc(Cl)cc2)N(C(C)=O)n2c(nnc2C2CCCCC2)S1 | -5% | · | · | · | · | ·
CNc1cnn(-c2ccc(C)cc2)c(=O)c1Sc1ccc(C)cc1 | -1% | 2% | 1% | 8% | 0% | -7%
CC(=O)Nc1ccc2nc(-c3ccncc3)[nH]c2c1 | -19% | 13% | 0% | 8% | 4% | -3%
Cc1[nH]c2ccccc2c1/C=C/c1nc2ccccc2c(=O)[nH]1 | 2.4µM* | 7.3µM* | 1.4µM* | · | 3.2µM* | 1%
N#C/C(=N\Nc1ccc(Br)cc1)C(=N)N1CCOCC1 | ? | ? | 4µM* | ? | 3.5µM* | 4%
Cc1nc2ccc(C(=O)N/N=C/c3cc([N+](=O)[O-])ccc3O)cc2[nH]1 | -11% | 3% | 2% | 8% | 0% | 4%
COc1ccc(N2CCN(C(=O)c3ccc4ccccc4n3)CC2)cc1 | 2% | 0% | -1% | 2% | -7% | -5%
SMILES | FLuc counter | ELG1 genotoxic | Rab9 promoter act | SMN2 splice up | NPC1 prom act | uPA surface inh
CC1(C)C2CC=C(/C=N/NC(=O)c3ccccc3O)C1C2 (centres undefined) | 7.6µM* | 0% | -3% | -15% | -1% | -1%
COC(=O)c1c(C)[nH]c(C(=O)CSc2ccc(Cl)cc2)c1C | 4.8µM* | ? | 2.5µM* | 11µM* | 4µM* | 0%
COc1ccc(-c2nc(Cn3c(SCc4ccc(F)cc4)nc4cccnc43)c(C)o2)cc1 | 11µM* | · | · | · | · | ·
C/C(=N\NC(=O)COc1ccc(C)cc1C(C)C)c1ccc(-n2ccnc2)cc1 | 1.9µM* | -2% | 14% | 9% | 6% | -3%
CCc1ccccc1NC(=O)c1ccc(-n2c(C)ccc2C)cc1 | -17% | 15% | -2% | 11% | 10% | -5%
CCN(c1ccccc1)S(=O)(=O)c1ccc2c(c1)C(C)(C)C(=O)N2C | 5% | -8% | -2% | · | -1% | -14%
O=[N+]([O-])c1cccc(/C=C/c2ccc3cccc(O)c3n2)c1 | ? | ? | ? | · | ? | 2%
CC(=O)Nc1ccc(CNc2ncnc3ccc(-c4c(C)noc4C)cc23)cc1 | -13% | 4.1µM* | -2% | · | -11% | ?
Cc1ccc(C(=O)Nc2nnc(SCC(=O)N3CCCc4ccccc43)s2)cc1 | 0.15µM* | ? | 0.32µM* | ? | ? | -10%
Fc1ccccc1CSc1nnc(-c2ccccc2)o1 | 4.8µM* | 8.2µM* | 3.2µM* | 35µM* | 2.5µM* | -4%
O=C(Nc1nnc(-c2cccs2)o1)c1cc(-c2ccccc2)nc2ccccc12 | 19µM* | -8% | -2% | -92% | -3% | ?
O=C(Cn1cnc2ccccc2c1=O)Nc1nnc(SCc2ccc(Cl)cc2)s1 | 0% | -1% | -2% | · | -4% | 0%
O=C(CC(Nc1cccc(Cl)c1Cl)C(=O)O)c1ccccc1 (centres undefined) | ? | ? | 8% | -5% | -4% | -7%
COc1ccc(-c2coc3cc(O)ccc3c2=O)cc1O | 9.5µM* | 13µM* | ? | · | ? | -23%
CCOc1ccc(N2CC(c3nc4ccccc4n3CCCOc3ccc(OC)cc3)CC2=O)cc1 (centres undefined) | 24µM* | · | · | 7% | · | ·
Clc1ccc(-c2nnc(NC3=NCCCCC3)o2)cc1 | 0.43µM* | ? | 0.32µM* | ? | 0.35µM* | -9%
Cc1cc(NC(=O)CN2C(=O)NC(C)(c3ccc(Cl)cc3)C2=O)no1 (centres undefined) | 0% | -4% | 1% | 23% | -4% | -7%
COc1ccccc1NC1=C(C)C(=O)CC1 | -2% | 21µM* | -5% | 18µM* | -4% | -12%
COc1ccc(/C(C)=N\NS(=O)(=O)c2ccccc2)cc1OC | 7% | 1% | -4% | 27% | -5% | -6%
Cc1nc2ccc(NC(=O)N3CCCCC3)cc2nc1C | -15% | 3% | ? | 3% | 7% | -1%
Oc1ccccc1C(Sc1nc2ccccc2s1)Sc1nc2ccccc2s1 | · | · | · | 12%[9.22 µM] | · | ·
CC(=O)c1ccc(NC2=NS(=O)(=O)c3ccccc32)cc1 | ? | · | · | 9% | · | ·
